Measured values taken from PubChem BioAssay AID1637 (Sanford-Burnham Center for Chemical Genomics, 2009).
Out of some 3,700 compounds screened, fewer than 10 were called active. The list is a sample of the results. Values without a mark were called inactive. How the calls were made is not given here.

Experiment: NMR binding screen, influenza A RNA promoter, Kd (AID 1637)
Settings: NMR binding to influenza A RNA promoter

| Compound | Kd |
| --- | --- |
| Oc1ccc(C2SCCS2)cc1 | > 4 mM |
| Cc1cc(=O)oc2cc3c(cc12)OCCO3 | > 4 mM |
| Cc1cccc(N2C(=O)CC(=O)NC2=O)c1 | > 4 mM |
| COCCOc1nc2ccccc2nc1C | > 4 mM |
| O=C(CNC(=O)c1ccc(F)cc1)NC1=NCCS1 | > 4 mM |
| OCc1cccc2c1OCCO2 | > 4 mM |
| CCN1CCC(=NO)CC1 | > 4 mM |
| CCc1cc2c(SCC(=O)O)ncnc2s1 | > 4 mM |
| Cc1nnsc1C(=O)O | > 4 mM |
| Cc1c(O)c(O)cc2c1CC=C1[C@@]2(C)CC[C@@]2(C)C3C[C@](C)(C(=O)O)CC[C@]3(C)CC[C@]12C (stereo not given in full) | > 4 mM |
| CC(C)C(C)/C=C/C(C)[C@H]1CCC2C3=CCC4CC(=O)CC[C@]4(C)C3CC[C@@]21C (stereo not given in full) | > 4 mM |
| O=C(Nc1cccc2cccnc12)c1cccnc1 | > 4 mM |
| Cc1ccc(/C=C2/C(=O)N=C(N)N2C)s1 | > 4 mM |
| COc1ccc(S(=O)(=O)N2CCOCC2)cc1C(C)C | > 4 mM |
| Nc1cc(=O)[nH]c(SCC(=O)Nc2nccs2)n1 | > 4 mM |
| O=C(c1ccncc1)c1ccc(Br)cc1 | > 4 mM |
| CCCCN1C(=O)C2CC/C(=N/O)CC2C1=O (stereo not given) | > 4 mM |
| CC1(c2ccncc2)NC(=O)NC1=O (stereo not given) | > 4 mM |
| O=C(Nc1nccs1)c1ccc(=O)[nH]n1 | > 4 mM |
| [O-][n+]1onc2c1CCc1c-2nc(-c2ccccc2)n1O | > 4 mM |
| COc1ccc2c(c1)c1n[nH]c(=S)nc1n2C | > 4 mM |
| O=c1[nH]c(O)c(C=NCc2cccs2)c(=O)[nH]1 | > 4 mM |
| NC(=O)C1CCN(C(=O)c2ccccc2F)CC1 | > 4 mM |

| Compound | Kd |
| --- | --- |
| O=c1[nH]cc(NCc2ccccc2)c(=O)[nH]1 | > 4 mM |
| NC(=O)CSc1ccc(Br)cc1 | > 4 mM |
| Cc1ccc(SCc2cc(=O)n3[nH]cnc3n2)cc1 | > 4 mM |
| CCN1CCn2c1nc(N1CCOCC1)nc2=O | > 4 mM |
| Nc1cc(=O)[nH]c(=S)n1-c1ccc(F)cc1 | > 4 mM |
| c1cc2n(c1)CCNC2c1ccncc1 (stereo not given) | > 4 mM |
| NS(=O)(=O)c1ccccc1Cl | > 4 mM |
| CCc1ccccc1NC(=O)c1cnccn1 | > 4 mM |
| COc1nc(N2CCOCC2)nc(N)c1[N+](=O)[O-] | > 4 mM |
| Cc1cc(CN2C(=O)c3ccccc3C2=O)on1 | > 4 mM |
| CC(=O)Nc1ccc(S(=O)(=O)N(C)C)cc1 | > 4 mM |
| Cc1ccc(SCc2nc(-c3ccncc3)no2)cc1 | > 4 mM |
| S=c1[nH]nc(-c2cccnc2)n1Cc1ccccc1 | > 4 mM |
| CC(C)=NNC(=O)C(=O)Nc1ccc(F)cc1 | > 4 mM |
| CCOC(=O)C1CCNCC1 | > 4 mM |
| Nc1ccc2nsnc2c1 | > 4 mM |
| CCOC(=O)CNc1ncnc2c1nnn2CC | > 4 mM |
| Cc1ccc(CN2C3=NC(=O)CN3c3ccccc32)cc1 | > 4 mM |
| CCN=Cc1c(O)n(-c2ccccc2C)c(=O)[nH]c1=O | > 4 mM |
| Fc1ccc(-c2n[nH]c(=S)n2CC2CCCO2)cc1 (stereo not given) | > 4 mM |
| CCN1CC2(C)CC[C@H](OC)[C@]34C2[C@H](O)C2(OCO[C@@]25C[C@H](OC)[C@H]2C[C@]3(O)C5[C@H]2O)C14 | > 4 mM |
| Nc1ccc(-n2cccc2)cc1 | > 4 mM |
| Cc1cccc(CSc2nncc(=O)[nH]2)c1 | > 4 mM |

| Compound | Kd |
| --- | --- |
| CC(C)=NNC(=O)C(=O)NC(C)(C)C | > 4 mM |
| O=C(O)c1cccc2c1OCCCO2 | > 4 mM |
| NC(=O)CSc1ccc2nnc(-c3ccccc3)n2n1 | > 4 mM |
| CN(c1ccccc1C(=O)N1CCCC1)S(C)(=O)=O | > 4 mM |
| CC1=NN2C(=N)/C(=C\c3cccs3)C(=O)N=C2S1 | > 4 mM |
| O=C(CC1SC(=O)NC1=O)Nc1nccs1 (stereo not given) | > 4 mM |
| CCN1CCC(NC2CCC(O)CC2)CC1 (stereo not given) | > 4 mM |
| Cn1nc(C(=O)N2CCCC2)c2ccccc2c1=O | > 4 mM |
| CCOC(=O)c1ccc2c(c1)nnn2C | > 4 mM |
| O=C(NCc1cccc(Cl)c1)c1cnccn1 | > 4 mM |
| O=C(O)c1coc2c1C(=O)CCC2 | > 4 mM |
| CC1SC(=NC(=O)c2ccncc2)NC1=O (stereo not given) | > 4 mM |
| C=CCCCCCCCCCCCC(O)CC(O)CO (stereo not given) (tested in a mixture with another compound) | > 4 mM |
| CCC1(CC)C(=O)N=C(N)NC1=O | > 4 mM |
| Cc1c(N=Cc2ccco2)c(=O)n(-c2ccccc2)n1C | > 4 mM |
| O=C(O)CCCNC(=O)c1ccccc1C(=O)O | > 4 mM |
| NS(=O)(=O)c1ccc(NC(=O)C(F)(F)F)cc1 | > 4 mM |
| Cc1nc2[nH]onc2c2nccc(=O)c12 | > 4 mM |
| Cc1c(/C=N\n2cnnc2)c2ccccc2n1C | > 4 mM |
| Cc1nc(NC2=NCCC(=O)N2)nc2ccccc12 | > 4 mM |
| C=C1CCC2[C@](C)(CO)[C@H](O)CC[C@@]2(C)[C@@H]1C/C=C1/C(=O)OC[C@H]1O (stereo not given in full) | > 4 mM |
| O=C(O)C1NCCc2ccccc21 (stereo not given) | > 4 mM |
| O=C(O)c1ccc2snnc2c1 | > 4 mM |

| Compound | Kd |
| --- | --- |
| O=C(CSc1ncn[nH]1)c1ccccc1 | > 4 mM |
| Cc1cc(N2C(=O)CCC2=O)n(-c2ccccc2)n1 | > 4 mM |
| O=C(O)CSCc1ccc(Cl)cc1 | > 4 mM |
| COc1ccc(-c2c(O)c3c(OC)c4c(cc3oc2=O)OC(C)(C)CC4)cc1 | > 4 mM |
| OCCCc1nc2ccc(C(F)(F)F)cc2[nH]1 | > 4 mM |
| O=C(NC1=NCCS1)c1cccc(F)c1 | > 4 mM |
| Cc1cc(C)n(CCCC(=O)O)n1 | > 4 mM |
| CCCC(=O)N1CCSCC1 | > 4 mM |
| NC1CS(=O)(=O)CC1O (stereo not given) | > 4 mM |
| NC(=O)Cn1nnc(-c2ccc(C(F)(F)F)cc2)n1 | > 4 mM |
| Cn1c(=O)n(C)c2cc(C(N)=O)ccc21 | > 4 mM |
| COC[C@]12CN(C=O)C3[C@@H]4[C@H](OC)C1[C@]3(C1CC3(O)C(OC)C(O)C4(OC(C)=O)C1C3OC(=O)c1ccccc1)[C@@H](OC)C[C@H]2O (stereo not given in full) | > 4 mM |
| Cc1cccc(N2C(=O)CCC2=O)n1 | > 4 mM |
| CCOC(=O)c1c(C)[nH]c2ccc(O)cc12 | > 4 mM |
| CCc1noc(C)c1C(=O)N1CCCC1 | > 4 mM |
| COc1cccc(/C=C/C(=O)O)c1C(C)C | > 4 mM |
| OC12C=CC(CC1)CC2 | > 4 mM |
| NC(=O)NC1C=CS(=O)(=O)C1 (stereo not given) | > 4 mM |
| NC(=O)C1CCN(C(=O)c2ccccc2)CC1 | > 4 mM |
| CC(=O)c1c(O)c(C)c(O)c2c1OC1=CC(=O)C(C(C)=O)C(=O)C12C (stereo not given) | > 4 mM |
| CSc1ccc(C(=S)N2CCN(C)CC2)cc1 | > 4 mM |
| Cc1ccn(S(=O)(=O)c2ccc(F)cc2)n1 | > 4 mM |
| NS(=O)(=O)c1ccc(NC(=O)C2CC2)cc1 | > 4 mM |

| Compound | Kd |
| --- | --- |
| Nc1oncc1-c1ccccn1 | > 4 mM |
| O=C1C2CC=CCC2C(=O)N1c1ccccc1O (stereo not given) | > 4 mM |
| CC(C)(C)NC(=O)CN1C(=O)c2ccccc2S1(=O)=O | > 4 mM |
| Cc1occc1C(=O)NCc1ccccn1 | > 4 mM |
| Cc1cc(C(=O)NCc2cccnc2)no1 | > 4 mM |
| CS(=O)(=O)c1ccccc1C(=O)Nc1nccs1 | > 4 mM |
| CC1=C/C(=C\c2c(O)[nH]c(=O)[nH]c2=O)C(C)=N1 | > 4 mM |
| COc1c(O)cc2c(c1O)[C@H]1O[C@H](CO)[C@@H](O)[C@H](O)[C@@H]1OC2=O | > 4 mM |
| O=S1(=O)CCC2CC=CCC21 (stereo not given) | > 4 mM |
| Nc1nonc1-c1nc2ccccc2[nH]1 | > 4 mM |
| O=C(c1ccccc1)c1ccc(N2CCNCC2)cc1 | > 4 mM |
| O=C1CSC(=O)N1CN1CCCC1 | > 4 mM |
| O=C(Cc1ccc(F)cc1)Nc1ncccn1 | > 4 mM |
| Nc1ccc(-n2cccn2)cc1 | > 4 mM |
| Cc1[nH]c2ccccc2c1C(=O)CSc1ncn[nH]1 | > 4 mM |
| COc1ccc(/C=C2/NC(=S)NC2=O)cc1 | > 4 mM |
| NC(=S)CN1CCCC1=O | > 4 mM |
| Nc1ncnc(Nc2ccccc2C(F)(F)F)n1 | > 4 mM |
| Cc1csc(SCC(=O)N2CCCC2)n1 | > 4 mM |
| O=C(Nc1cccnc1)N1CCOCC1 | > 4 mM |
| Cn1cnc2cc(NC(=O)c3ccco3)ccc21 | > 4 mM |
| COc1ccc(NC2=NCC(C)S2)cc1 (stereo not given) | > 4 mM |
| COC(=O)Nc1nnc(-c2ccncc2)s1 | > 4 mM |
